One test concerns HCC1937. Description: relative cell viability, compound + erastin, vs DMSO (fraction of DMSO control); higher = less growth inhibition. The conditions noted are these: 72 h.
The subject of another test is MDA-MB-231. Described as above. The note with it: 72 h.

Structures can show the parent of a compound that is named as a salt.
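Further: viability read by CCK-8 kit in 96-well plates, part of a combination screen pairing lipid-metabolism-targeting compounds with erastin.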

Turning to `CN(C)C(=N)NC(=N)N` [Metformin hydrochloride] + CCOc1ccccc1-n1c(C(C)N2CCN(C(=O)COc3ccc(Cl)cc3)CC2)nc2ccccc2c1=O [erastin], the relative cell viability was 0.943 with HCC1937 and 1.03 with MDA-MB-231.

With `O=C(Nc1ccc(C(O)(C(F)(F)F)C(F)(F)F)cc1)c1ccccc1Cl` + CCOc1ccccc1-n1c(C(C)N2CCN(C(=O)COc3ccc(Cl)cc3)CC2)nc2ccccc2c1=O [erastin], the results for the relative cell viability with HCC1937 and in the test on MDA-MB-231 were 0.769 and 0.844, respectively.

With `COC(=O)N(CC(=O)O)Cc1cccc(OCc2nc(-c3ccc(Cl)cc3)oc2C)c1` + CCOc1ccccc1-n1c(C(C)N2CCN(C(=O)COc3ccc(Cl)cc3)CC2)nc2ccccc2c1=O [erastin], the relative cell viability came out at 0.734 in the test with HCC1937 and 0.627 in the test with MDA-MB-231.

`CCCC[S+]([O-])c1sc2nc(-c3cccs3)cc(-c3ccccc3)c2c1N` (configuration not stated) + CCOc1ccccc1-n1c(C(C)N2CCN(C(=O)COc3ccc(Cl)cc3)CC2)nc2ccccc2c1=O [erastin]: the relative cell viability in the test with HCC1937 amounted to 0.72; in the test with MDA-MB-231 it was 0.715.

Turning to `Cc1nc(-c2nc(-c3ccc(OC(F)(F)F)cc3)no2)nn1Cc1cccc(N2CCC(S(C)(=O)=O)CC2)c1` + CCOc1ccccc1-n1c(C(C)N2CCN(C(=O)COc3ccc(Cl)cc3)CC2)nc2ccccc2c1=O [erastin], the relative cell viability with HCC1937 was 0.647; in the test on MDA-MB-231, 0.621.

`CC1=C(C)C(=O)C(C(CCCCCC(=O)O)c2ccccc2)=C(C)C1=O` (configuration not stated) [Seratrodast] + CCOc1ccccc1-n1c(C(C)N2CCN(C(=O)COc3ccc(Cl)cc3)CC2)nc2ccccc2c1=O [erastin]: the figures for the relative cell viability in the test with HCC1937 and in the test on MDA-MB-231 were 0.851 and 0.567, respectively.

For `C[C@@H]1OCC2(CCN(c3cnc(Sc4ccnc(N)c4Cl)c(N)n3)CC2)[C@@H]1N` + CCOc1ccccc1-n1c(C(C)N2CCN(C(=O)COc3ccc(Cl)cc3)CC2)nc2ccccc2c1=O [erastin], the relative cell viability came to 0.553 in the test with HCC1937 and 0.732 in the test with MDA-MB-231.

Turning to `CCC1C(O)C2C3CCC(C(C)CCO)C3(C)CCC2C2(C)CCC(O)CC12` (configuration not stated) + CCOc1ccccc1-n1c(C(C)N2CCN(C(=O)COc3ccc(Cl)cc3)CC2)nc2ccccc2c1=O [erastin], the relative cell viability in the test with HCC1937 turned out to be 0.656; in the test on MDA-MB-231, 0.58.

`COc1ccc2c(c1)CCC1C2CCC2(C)C(NCCCCCCN3C(=O)C=CC3=O)CCC12` (configuration not stated) + CCOc1ccccc1-n1c(C(C)N2CCN(C(=O)COc3ccc(Cl)cc3)CC2)nc2ccccc2c1=O [erastin]: the relative cell viability stood at 0.47 in the test on HCC1937 and 0.67 with MDA-MB-231.

Consider `N=C(N)NC(=N)NCCc1ccccc1` [Phenformin hydrochloride] + CCOc1ccccc1-n1c(C(C)N2CCN(C(=O)COc3ccc(Cl)cc3)CC2)nc2ccccc2c1=O [erastin], for which the relative cell viability in the test on HCC1937 stood at 0.756; in the test with MDA-MB-231, 0.999.

For `CSc1ccc(C(=O)/C=C/c2cc(C)c(OC(C)(C)C(=O)O)c(C)c2)cc1` [Elafibranor] + CCOc1ccccc1-n1c(C(C)N2CCN(C(=O)COc3ccc(Cl)cc3)CC2)nc2ccccc2c1=O [erastin], the relative cell viability is 0.858 in the test on HCC1937 and 0.602 in the test with MDA-MB-231.

Turning to `O=C(O)CCCc1cc2cc(Cl)ccc2n1S(=O)(=O)c1ccc2ncsc2c1` [Lanifibranor] + CCOc1ccccc1-n1c(C(C)N2CCN(C(=O)COc3ccc(Cl)cc3)CC2)nc2ccccc2c1=O [erastin], the relative cell viability in the test on HCC1937 is 0.672; in the test with MDA-MB-231 it was 0.886.

As for `CC(C)c1cc(C(C)C)c(CC(=O)NS(=O)(=O)Oc2c(C(C)C)cccc2C(C)C)c(C(C)C)c1` [Avasimibe] + CCOc1ccccc1-n1c(C(C)N2CCN(C(=O)COc3ccc(Cl)cc3)CC2)nc2ccccc2c1=O [erastin], the relative cell viability is 0.508 with HCC1937 and 0.791 with MDA-MB-231.

Turning to `O=S(=O)(Nc1ccc(C(O)(C(F)(F)F)C(F)(F)F)cc1)c1cccs1` + CCOc1ccccc1-n1c(C(C)N2CCN(C(=O)COc3ccc(Cl)cc3)CC2)nc2ccccc2c1=O [erastin], the relative cell viability in the test with HCC1937 was found to be 0.652; with MDA-MB-231, 0.568.

For the compound `COc1ccc(-c2c[nH]c3nccc(-c4ccsc4)c23)c(OC)c1` + CCOc1ccccc1-n1c(C(C)N2CCN(C(=O)COc3ccc(Cl)cc3)CC2)nc2ccccc2c1=O [erastin], the relative cell viability in the test with HCC1937 was found to be 0.675; with MDA-MB-231, 0.834.

Consider `Cc1nc(Nc2cnn(C3CCNCC3)c2)nc2c1N(C)C(=O)c1cc3ccccc3cc1N2C` + CCOc1ccccc1-n1c(C(C)N2CCN(C(=O)COc3ccc(Cl)cc3)CC2)nc2ccccc2c1=O [erastin], for which the results for the relative cell viability in the test on HCC1937 and in the test on MDA-MB-231 were 0.215 and 0.421, respectively.

As for `CC(C)=CCC[C@](C)(O)[C@H]1CC[C@]2(C)[C@@H]1[C@H](O)C[C@@H]1[C@@]3(C)CC[C@H](O)C(C)(C)[C@@H]3[C@@H](O[C@@H]3O[C@H](CO)[C@@H](O)[C@H](O)[C@H]3O)C[C@]12C` [Ginsenoside Rh1] + CCOc1ccccc1-n1c(C(C)N2CCN(C(=O)COc3ccc(Cl)cc3)CC2)nc2ccccc2c1=O [erastin], the figures for the relative cell viability in the test with HCC1937 and in the test with MDA-MB-231 were 0.679 and 0.663, respectively.

Turning to `Cc1ccc(CN(CC(O)COc2cccc3[nH]ccc23)C(C)(C)C)cc1` (configuration not stated) + CCOc1ccccc1-n1c(C(C)N2CCN(C(=O)COc3ccc(Cl)cc3)CC2)nc2ccccc2c1=O [erastin], the relative cell viability in the test on HCC1937 was 0.731; with MDA-MB-231, 0.846.

Consider `O=S(=O)(O)c1ccc2cc(N=Nc3cc(S(=O)(=O)O)c4cccnc4c3O)ccc2c1` + CCOc1ccccc1-n1c(C(C)N2CCN(C(=O)COc3ccc(Cl)cc3)CC2)nc2ccccc2c1=O [erastin], for which the relative cell viability was determined as 0.741 in the test with HCC1937 and 0.595 in the test on MDA-MB-231.

As for `CC(C)=CCC[C@](C)(O)[C@H]1CC[C@]2(C)[C@@H]1[C@H](O)C[C@@H]1[C@@]3(C)CC[C@H](O)C(C)(C)[C@@H]3[C@@H](O)C[C@]12C` [(20S)-Protopanaxatriol] + CCOc1ccccc1-n1c(C(C)N2CCN(C(=O)COc3ccc(Cl)cc3)CC2)nc2ccccc2c1=O [erastin], the figures for the relative cell viability with HCC1937 and in the test with MDA-MB-231 were 0.772 and 0.397, respectively.

`CCOC(=O)c1c(NC(=O)CN2CCN(C(=O)c3ccco3)CC2)sc2c1CCC2` + CCOc1ccccc1-n1c(C(C)N2CCN(C(=O)COc3ccc(Cl)cc3)CC2)nc2ccccc2c1=O [erastin]: the relative cell viability amounted to 0.647 with HCC1937 and 0.839 in the test with MDA-MB-231.

For the compound `CCOC(=O)N1c2ccc(C(F)(F)F)cc2[C@@H](N(Cc2cc(C(F)(F)F)cc(C(F)(F)F)c2)C(=O)OC)C[C@H]1CC` [Torcetrapib] + CCOc1ccccc1-n1c(C(C)N2CCN(C(=O)COc3ccc(Cl)cc3)CC2)nc2ccccc2c1=O [erastin], the relative cell viability with HCC1937 worked out at 0.66; with MDA-MB-231, 0.823.

Take `CCc1c(C(=O)C(N)=O)c2c(OCC(=O)O)cccc2n1Cc1ccccc1` [Varespladib] + CCOc1ccccc1-n1c(C(C)N2CCN(C(=O)COc3ccc(Cl)cc3)CC2)nc2ccccc2c1=O [erastin]: the relative cell viability was 0.547 in the test on HCC1937 and 0.652 with MDA-MB-231.

Regarding `CC(C)(Oc1ccc(CCNC(=O)c2ccc(Cl)cc2)cc1)C(=O)O` [Bezafibrate] + CCOc1ccccc1-n1c(C(C)N2CCN(C(=O)COc3ccc(Cl)cc3)CC2)nc2ccccc2c1=O [erastin], the relative cell viability in the test with HCC1937 came out at 0.736; in the test with MDA-MB-231, 0.937.

Take `C[C@@]12C[C@@H](c3ccoc3)OC(=O)[C@@H]1CC[C@]1(C)[C@H]2[C@@H]2C=C[C@@]1(O)C(=O)O2` [Columbin] + CCOc1ccccc1-n1c(C(C)N2CCN(C(=O)COc3ccc(Cl)cc3)CC2)nc2ccccc2c1=O [erastin]: the relative cell viability with HCC1937 is 0.607; in the test with MDA-MB-231, 0.688.

As for `CC(=O)N1CCN(c2ccc(OCC3COC(Cn4ccnc4)(c4ccc(Cl)cc4Cl)O3)cc2)CC1` (configuration not stated) [Ketoconazole] + CCOc1ccccc1-n1c(C(C)N2CCN(C(=O)COc3ccc(Cl)cc3)CC2)nc2ccccc2c1=O [erastin], the relative cell viability was found to be 0.884 with HCC1937 and 0.602 in the test with MDA-MB-231.

Take `O=C(NCCN1CCC2(CC1)C(=O)NCN2c1ccccc1)c1ccc2ccccc2c1` + CCOc1ccccc1-n1c(C(C)N2CCN(C(=O)COc3ccc(Cl)cc3)CC2)nc2ccccc2c1=O [erastin]: the relative cell viability with HCC1937 amounted to 0.392; in the test with MDA-MB-231, 0.589.

Turning to `CC(C)(CCCCCC(O)CCCCCC(C)(C)C(=O)O)C(=O)O` + CCOc1ccccc1-n1c(C(C)N2CCN(C(=O)COc3ccc(Cl)cc3)CC2)nc2ccccc2c1=O [erastin], the relative cell viability was 0.421 in the test on HCC1937 and 0.405 in the test on MDA-MB-231.

Regarding `COc1ccc(N(C(=O)Nc2c(C)cccc2C)c2cc(Nc3ccc(N4CCN(C)CC4)cc3)ncn2)c(OC)c1` + CCOc1ccccc1-n1c(C(C)N2CCN(C(=O)COc3ccc(Cl)cc3)CC2)nc2ccccc2c1=O [erastin], the figures for the relative cell viability in the test with HCC1937 and in the test on MDA-MB-231 were 0.553 and 0.852, respectively.

Take `COc1ccc(-c2cc(=O)c3c(O)c(OC)c(OC)c(OC)c3o2)cc1OC` + CCOc1ccccc1-n1c(C(C)N2CCN(C(=O)COc3ccc(Cl)cc3)CC2)nc2ccccc2c1=O [erastin]: the relative cell viability in the test with HCC1937 came out at 0.573; with MDA-MB-231 it was 0.784.

`COc1c(/C=C/C(=O)c2ccc(O)cc2)ccc(O)c1CC=C(C)C` + CCOc1ccccc1-n1c(C(C)N2CCN(C(=O)COc3ccc(Cl)cc3)CC2)nc2ccccc2c1=O [erastin]: the relative cell viability in the test with HCC1937 is 0.58; in the test on MDA-MB-231 it was 0.749.

`NC(=O)c1ncn([C@@H]2O[C@H](CO)[C@@H](O)[C@H]2O)c1N` [AICAR (Acadesine)] + CCOc1ccccc1-n1c(C(C)N2CCN(C(=O)COc3ccc(Cl)cc3)CC2)nc2ccccc2c1=O [erastin]: the relative cell viability came out at 0.85 with HCC1937 and 0.973 in the test on MDA-MB-231.

With `CCC(CC)CC1(C(=O)Nc2ccccc2SC(=O)C(C)C)CCCCC1` [Dalcetrapib] + CCOc1ccccc1-n1c(C(C)N2CCN(C(=O)COc3ccc(Cl)cc3)CC2)nc2ccccc2c1=O [erastin], the relative cell viability in the test with HCC1937 was 0.737; in the test with MDA-MB-231, 0.839.

Turning to `CCC(=O)Nc1cccc(Oc2nc(Nc3ccc(N4CCN(C)CC4)cc3OC)ncc2Cl)c1` + CCOc1ccccc1-n1c(C(C)N2CCN(C(=O)COc3ccc(Cl)cc3)CC2)nc2ccccc2c1=O [erastin], the results for the relative cell viability in the test with HCC1937 and with MDA-MB-231 were 0.255 and 0.795, respectively.

On to `Cc1ccc(Oc2nc3cc(-c4ccc(-c5ccccc5)cc4)c(Cl)cc3[nH]2)cc1C(=O)O` + CCOc1ccccc1-n1c(C(C)N2CCN(C(=O)COc3ccc(Cl)cc3)CC2)nc2ccccc2c1=O [erastin], for which the relative cell viability with HCC1937 stood at 0.553; in the test on MDA-MB-231 it was 0.629.

For `CCCCCCCCCCC[C@@H](C[C@@H]1OC(=O)[C@H]1CCCCCC)OC(=O)[C@H](CC(C)C)NC=O` [Orlistat] + CCOc1ccccc1-n1c(C(C)N2CCN(C(=O)COc3ccc(Cl)cc3)CC2)nc2ccccc2c1=O [erastin], the figures for the relative cell viability with HCC1937 and with MDA-MB-231 were 0.725 and 0.52, respectively.

Values taken from the supplement of paper PMC9492666.
